Shown are actives, neighbours in structure and some others; about 6.3% of the full set was active somewhere.
NADH coupling = inhibitors of enzymes used to reach an NAD/NADH endpoint; coupled PK/LDH NADH assays, four targets; IC50, µM (series often up to 10 µM), for the others: at the highest dose inhibition; actives 0.02% (n = 65,000); AID 774;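 active = single-dose screening hits from any of four coupled enzyme assays that gave an IC50 when retested across doses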;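 note: the DPM-DC format reads NADH fluorescence rather than 340 nm absorbance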
Spn PMK inh = blocks S. pneumoniae phosphomevalonate kinase; purified PMK, PK/LDH-coupled NADH absorbance 340 nm; inhibition, % at 10 µM; actives 0.49% (n = 65,000); AID 539;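 active = top-ranked compounds by inhibition in the single 10 µM screen, taking a fixed number of the strongest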;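 note: 0% = full reaction with DMSO carrier and 100% = background rate without enzyme reaction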
Autofluor 339 = intrinsic fluorescence of library compounds, ex339/em460 – biochemical, MLSMR library, data from DPM-DC assay, artefact control, profiling panel | compound autofluorescence, ex339/em460 nm, NADH buffer; hits give high values; 1 = no-compound wells, NADH background | fluorescence fold increase at 10 µM | actives 5.5% (n = 65,000) | AID 709;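 active = at 10 µM, mean starting fluorescence two-fold or more over control wells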;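 note: signal is the first read of a kinetic run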
DPM-DC inhibit = inhibitors of Streptococcus pneumoniae diphosphomevalonate decarboxylase; calls only at 10 µM; purified DPM-DC, PK/LDH coupled NADH fluorescence; actives 0.49% (n = 65,000);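 active = the 320 compounds with the highest percent inhibition in the single-dose primary screen, excluding strongly autofluorescent ones, cut at about 32% in these data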;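 note: kinetic rate of NADH fluorescence loss reporting ADP formed by the decarboxylase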
A340 absorber = compounds absorbing at 340 nm. AID 708. fold change at 10 µM. 65,000 tested, under 10 active. compound absorbance at 340 nm, fold over control;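 active = at 10 µM dose, initial 340 nm absorbance at least 2 fold that of control wells; inactive = change under 2 fold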;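 note: initial absorbance extrapolated from kinetic A340 decline of NADH oxidation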
Spn MK inh = inhibitors of Streptococcus pneumoniae mevalonate kinase | actives 0.48% (n = 65,000) | purified MK, PK/LDH-coupled NADH absorbance 340 nm | inhibition, % at 10 µM;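 active = ranked among the strongest by inhibition in the single 10 µM screen, a fixed top-ranked set picked for dose follow-up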
* = called active by the depositor; i = inactive; . = no result shown; + = active, no number.

SMILES	NADH coupling	Spn PMK inh	Autofluor 339	DPM-DC inhibit	A340 absorber	Spn MK inh
O=c1c2cc(Cl)ccc2[nH]c(=S)n1Cc1ccco1	3%	8	1	i	0.99	9
CCC(=O)Nc1cc2nn(-c3ccc(OC)cc3)nc2cc1C	11%	21	3.8*	.	1	0
COc1ccc2cc(C#N)c(NC(C)C)nc2c1	3%	8	2.6*	.	1	9
CCOC(=O)c1c(NC(=O)C(F)(OC)C(F)(F)F)sc(C(=O)N2CCCCC2)c1C (configuration not stated)	0%	0	1	i	1.1	0
Cc1ccc2[nH]c(=O)c(-c3noc(C(C)C)n3)cc2c1	2%	0	2.2*	.	1.1	4
Cc1c(OCc2nn[nH]n2)ccc2c(-c3ccccc3)cc(=O)oc12	3%	9	1.4	i	1.1	0
Cc1nc(NC2=NCN(Cc3ccc4c(c3)OCO4)CN2)nc2ccccc12	5%	5	1.1	i	1	9
COCCNC(=O)C(C#N)c1nc2ccccc2nc1N1CCCCCC1 (configuration not stated)	20%	10	2.5*	+	1.1	5
O=C(CSc1ccc2nnc(-c3ccc(F)cc3)n2n1)NCC1CCCO1 (configuration not stated)	11%	14	2.3*	i	1	4
CC(C)(C)NC(=O)CC(CC(=O)O)c1ccccc1 (configuration not stated)	1%	3	1	i	0.98	2
Cc1cc(=O)oc2cc(NC(=O)CCCC(=O)O)ccc12	8%	11	5*	.	1	5
COC(=O)c1c(NC(=O)c2ccoc2C)sc2c1CCC2	14%	4	2.4*	+	1.1	5
COc1cc(C(=O)OCC(=O)Nc2c(F)c(F)c(F)c(F)c2F)cc(OC)c1OC	2%	4	1.1	i	0.99	3
Cc1cc(OCC(=O)N2CCOCC2)cc2oc(=O)c3ccccc3c12	0%	0	2.9*	.	1	0
N#Cc1c(C(F)(F)F)cc(-c2ccco2)nc1SCc1ccncc1	18%	7	2.6*	+	1.1	8
CCOC(=O)COc1ccc2c3c(c(=O)oc2c1C)CCC3	9%	6	2.3*	i	1.1	0
CC(=O)c1c(C)cc(C)c(CSc2nc(C)cc(=O)[nH]2)c1C	5%	7	1	i	1	5
Cc1c(OCc2nn[nH]n2)ccc2c3c(c(=O)oc12)CCC(C)C3 (configuration not stated)	1%	2	3.8*	.	1.1	0
CSc1ccc(-c2c(C#N)c(N)nc3c2CCCC3)cc1	9%	10	3.7*	.	1.1	7
COc1cccc(OCCCCN2CCCCC2)c1	19%	0	1.1	i	1	55*
COc1ccc2cc(CN(CCCN3CCOCC3)Cc3nnnn3C3CCCCC3)c(=O)[nH]c2c1	4%	1	1.2	i	1.1	6
Cc1ccc2nc(N3CCN(C(=O)c4cccs4)CC3)c(C#N)cc2c1	8%	11	2.4*	i	0.98	1
COc1ccccc1-n1c(N)c(C(=O)NCC2CCCO2)c2nc3ccccc3nc21 (configuration not stated)	11%	15	2.4*	.	0.89	7
CN1C(=O)c2ccccc2N(C)C1c1cccs1 (configuration not stated)	6%	7	3.9*	.	0.98	5
CCOC(=O)C1=C(NC(=O)c2ccc(Br)o2)Nc2ccccc2N=C1	29%	36*	1.2	i	1.1	33
CC(=O)Nc1ccccc1C(=O)N1CC(C)OC(C)C1 (configuration not stated)	9%	16	1.1	i	1	11
O=C(c1ccccc1C(F)(F)F)N1CCN(S(=O)(=O)c2ccccc2)CC1	4%	9	1.1	i	1	4
COc1ccc(C(=O)NCCCn2ccnc2)cc1	3%	0	1.1	i	1	9
N#Cc1nc(COc2ccccc2F)oc1NCCCn1ccnc1	2%	5	1.1	i	1	0
